Hits are enriched below; roughly 3.4% of the tested compounds scored in any of these assays.
FBW7 act = FBW7 E3 ligase activators, primary screen, biochemical, AlphaScreen, human; F-box/WD repeat-containing protein 7 (Homo sapiens), Q969H0; AlphaScreen FBW7–phospho-cyclin E peptide binding, activator screen; normalized activity (activation), % at 26.1 µM; 650,000 tested, 0.13% active; AID 1259310, 2017; in the data active means normalized activity above about 1.9%;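 further: purified mutant Fbw7 with reduced substrate affinity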
MITF inh = MITF inhibitors, primary screen, biochemical, AlphaScreen, human; Microphthalmia-associated transcription factor (Homo sapiens), O75030; AlphaScreen MITF homodimerization, bead proximity signal; inhibition, % at 2.6 µM; 650,000 tested, 0.91% active; in the data active means inhibition above about 50%;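 further: 0% = vehicle wells with protein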
GPR151 ag = activators of human GPR151, primary screen, cell-based, PathHunter beta-arrestin, luminescence. G-protein coupled receptor 151 (Homo sapiens), Q8TDV0. PathHunter beta-arrestin GPR151 cells. activation, % at 11.2 µM. 650,000 tested, 1% active; in the data active means activation above about 4.9%;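 further: 0% = median of compound wells and 100% = cells with positive control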
TEAD-YAP inh = TEAD-YAP interaction inhibition, primary screen, TEAD-YAP interaction inhibitor project, luminescence, HEK-TIYL cells | TEAD-Gal4/YAP UAS-luciferase luminescence | inhibition, % at 9.12 µM | 640,000 tested, 1.4% active | AID 1259422, 2018; in the data active means inhibition above about 32%;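 further: 0% = median of test compound wells and 100% = reference inhibitor wells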
GPR151 confirm = GPR151 activators, triplicate retest, confirmation, cell-based, PathHunter beta-arrestin, luminescence | shares compounds with GPR151 ag | GPR151 PathHunter beta-arrestin cells, 90 min; % of EA-reagent control over plate median | activation, % at 11.2 µM | 6,700 tested, under 10 active | AID 1508609, 2020;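 active means mean percent activation across replicates above the confirmation screen cutoff of 4.91%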
GPR119 counter = GPR119 activators in beta-arrestin cells, counter-screen for GPR151 activator project, cell-based, PathHunter beta-arrestin, luminescence, triplicate. 6,700 tested, 0.3% active. 90 min; 0 = compound-well median, 100 = enzyme-acceptor control. AID 1508611, 2020. shares compounds with GPR151 ag. activation, % at 11.2 µM;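 active means mean percent activation in the counterscreen above 29.09%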;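 further: counterscreen on off-target GPR119 to flag nonselective hits from the GPR151 activator screen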
Target sequence (Q8TDV5 whole entry, looked up): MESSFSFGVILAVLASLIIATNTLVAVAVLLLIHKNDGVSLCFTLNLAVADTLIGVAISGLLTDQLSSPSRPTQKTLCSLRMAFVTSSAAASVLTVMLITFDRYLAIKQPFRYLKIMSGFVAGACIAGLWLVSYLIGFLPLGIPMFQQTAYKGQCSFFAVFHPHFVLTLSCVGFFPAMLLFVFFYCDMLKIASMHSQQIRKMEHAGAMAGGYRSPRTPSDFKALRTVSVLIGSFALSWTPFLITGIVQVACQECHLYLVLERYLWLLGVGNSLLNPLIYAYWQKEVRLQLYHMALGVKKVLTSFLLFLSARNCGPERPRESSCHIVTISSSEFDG
An asterisk follows results filed as active.

What do the screens show for `CCOC(=O)c1ccc(N2C(=O)CC(Cc3ccc(Cl)cc3)C2=O)cc1` (stereo not drawn)?
FBW7 act: 0; MITF inh: -8; GPR151 ag: 9.6*; TEAD-YAP inh: -2; GPR151 confirm: 0; GPR119 counter: 0

What do the screens show for `COc1ccccc1-c1coc2cc(OC(=O)C(C)(C)C)ccc2c1=O`?
FBW7 act: 0; MITF inh: 17; GPR151 ag: 6.9*; TEAD-YAP inh: 8; GPR151 confirm: 1; GPR119 counter: -3

What do the screens show for `O=C(CSCc1c(Cl)cccc1Cl)N1CCCCC1`?
FBW7 act: 0; MITF inh: 6; GPR151 ag: 6.1*; TEAD-YAP inh: 1; GPR151 confirm: 0; GPR119 counter: 0

How did CCC(C)(C)c1ccc(OCCCC(=O)Nc2ccc(Cl)c([N+](=O)[O-])c2)c(C(C)(C)CC)c1 do in these assays?
FBW7 act: 0; MITF inh: 1; GPR151 ag: 0; TEAD-YAP inh: -7

How did O=C(Nc1nc2c(s1)CCCC2)C1CN(c2nc3ccccc3s2)C1 do in these assays?
FBW7 act: 0; MITF inh: 3; GPR151 ag: 9.8*; TEAD-YAP inh: -17; GPR151 confirm: 0; GPR119 counter: -1

Results for CCCCNC(=O)CCCCCn1c(=O)[nH]c2cc(OC)c(OC)cc2c1=O ?
FBW7 act: 0; MITF inh: -9; GPR151 ag: 0; TEAD-YAP inh: 2

What do the screens show for `Cc1ccc(Sc2ccc3noc4c3c2C(=O)c2ccccc2-4)cc1`?
FBW7 act: 0; MITF inh: 9; GPR151 ag: 11*; TEAD-YAP inh: 1; GPR151 confirm: -1; GPR119 counter: -14

How did COc1cc(Nc2nc(Nc3ccc(N4CCOCC4)cc3)nc3c2ncn3C(C)C)cc(OC)c1OC do in these assays?
FBW7 act: 0; MITF inh: 5; GPR151 ag: 0; TEAD-YAP inh: 4

How did COc1ccc2nc3sc(C(=O)Nc4cccc(C(C)=O)c4)c(N)c3cc2c1 do in these assays?
FBW7 act: 0; MITF inh: -11; GPR151 ag: 5.3*; TEAD-YAP inh: -75; GPR151 confirm: 0; GPR119 counter: 23

What do the screens show for `Clc1ccc(OCCCN2CCNCC2)c(Br)c1`?
FBW7 act: 0; MITF inh: 39; GPR151 ag: 0; TEAD-YAP inh: -2

How did Cc1noc(C)c1COC(=O)CCc1ccc(S(=O)(=O)N2CCCCC2)cc1 do in these assays?
FBW7 act: 0; MITF inh: 6; GPR151 ag: 5.0*; TEAD-YAP inh: 5; GPR151 confirm: 0; GPR119 counter: -6

What do the screens show for `COc1ccc(Nc2ncnc3c2cnn3-c2ccc(Cl)cc2)cc1Cl`?
FBW7 act: 0; MITF inh: 1; GPR151 ag: 11*; TEAD-YAP inh: -3; GPR151 confirm: -1; GPR119 counter: -8

How did CCNC(=O)N1CCC(c2nnc(CC)s2)CC1 do in these assays?
FBW7 act: 0; MITF inh: -3; GPR151 ag: -1; TEAD-YAP inh: -2

How did O=C1CS/C(=N\N=C\c2ccc(O)cc2)N1 do in these assays?
FBW7 act: 0; MITF inh: 9; GPR151 ag: 7.4*; TEAD-YAP inh: -2; GPR151 confirm: 0; GPR119 counter: -6

How did CCNC(=O)C(=O)NCC1OCCCN1S(=O)(=O)c1ccccc1 (stereo not drawn) do in these assays?
FBW7 act: 0; MITF inh: 2; GPR151 ag: 5.2*; TEAD-YAP inh: 0; GPR151 confirm: 0; GPR119 counter: -9

Results for CCCC(C)NS(=O)(=O)c1cc(OC)ccc1OC (stereo not drawn) ?
FBW7 act: 0; MITF inh: 13; GPR151 ag: 0; TEAD-YAP inh: 3

What do the screens show for `Cc1cnc(Nc2ccccc2)nc1NCCOc1ccccc1`?
FBW7 act: 0; MITF inh: -6; GPR151 ag: 6.0*; TEAD-YAP inh: 7; GPR151 confirm: 1; GPR119 counter: 1

What do the screens show for `O=C(CCC(=O)n1ncc2ccc(Cl)cc21)NCc1ccccc1Cl`?
FBW7 act: 0; MITF inh: -5; GPR151 ag: 1; TEAD-YAP inh: -1

What do the screens show for `Cc1nnc(NC(=O)C(C)N2CCCC2)s1` (stereo not drawn)?
FBW7 act: 0; MITF inh: 43; GPR151 ag: 14*; TEAD-YAP inh: -3; GPR151 confirm: 1; GPR119 counter: 10

Results for CC(=O)Oc1cccc(-c2nc(Nc3ccc4[nH]ncc4c3)c3ccccc3n2)c1 ?
FBW7 act: 1; MITF inh: 10; GPR151 ag: 1; TEAD-YAP inh: -11

How did C/C(=N\NC(=S)NCc1ccco1)c1cccc([N+](=O)[O-])c1 do in these assays?
FBW7 act: 0; MITF inh: 3; GPR151 ag: 5.0*; TEAD-YAP inh: 7; GPR151 confirm: 2; GPR119 counter: 10

Results for CCn1c(=O)n(CC(=O)Nc2ccccc2OC)c(=O)c2ccccc21 ?
FBW7 act: 0; MITF inh: 9; GPR151 ag: -1; TEAD-YAP inh: 14

What do the screens show for `CC1(C)CC(=O)C(C=NCc2cccc(F)c2)=C(O)C1`?
FBW7 act: 0; MITF inh: 6; GPR151 ag: 1; TEAD-YAP inh: 5

Results for CCc1c(C)sc(NC(=O)Nc2cccc(Cl)c2)c1C(N)=O ?
FBW7 act: 0; MITF inh: -2; GPR151 ag: 3; TEAD-YAP inh: -2

What do the screens show for `Cc1cnc(-c2ccc(N3CCOCC3)nc2)nc1NCCc1ccc(O)cc1`?
FBW7 act: 0; MITF inh: 15; GPR151 ag: 0; TEAD-YAP inh: 8

Results for Cc1ccc(-c2[nH]nc3c2C(c2ccncc2)C(C#N)=C(N)O3)cc1 (stereo not drawn) ?
FBW7 act: 0; MITF inh: -4; GPR151 ag: -1; TEAD-YAP inh: 2

How did Cc1cc(C)nc(SCC(=O)N2CCCCC2)n1 do in these assays?
FBW7 act: 0; MITF inh: 13; GPR151 ag: 7.5*; TEAD-YAP inh: -2; GPR151 confirm: 0; GPR119 counter: 15

Results for Nc1c(C(=O)c2ccc(F)cc2)sc2nc(-c3ccccc3)cc(-c3ccccc3)c12 ?
FBW7 act: 0; MITF inh: -4; GPR151 ag: 1; TEAD-YAP inh: 3

Screens deposited in PubChem by The Scripps Research Institute Molecular Screening Center.
